From PubChem BioAssay
This is a sample that favours compounds with a hit; in the whole collection about 6.7% have one here.
KB-3-1 cytotox – kills parental KB-3-1 adenocarcinoma cells. KB-3-1 viability, CellTiter-Glo ATP luminescence, 72 h. Potency, µM (titrated, usually from 46.1 µM), usual class: cytotoxic. actives 1.4% (n = 400,000). AID 1347075; note: nearly all actives have a fitted effect of over 60% in size
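72 h, 37 °C compound treatment of KB-3-1 parental cells; CellTiter-Glo added, 10 min, luminescence read. Data corrected against DMSO-only plates and normalized before curve fitting.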
PINK1 expr mod – changes PINK1 expression; PINK1 immunofluorescence, high-content cytometry, 24 h; Potency, µM (titrated, usually from 76.6 µM), most hits filed as activators; actives 0.2% (n = 410,000); active = well fitted activation curve with a large enough effect; inconclusive = small, poorly fitted or top-dose-only effect; cell line not stated here; note: nearly all actives have a fitted effect of over 65% in size
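Readout is PINK1 immunofluorescence, quantified alongside mitochondrial, cell and nuclear markers by laser-scanning microplate cytometry. Cells from a stable line were exposed to compound titrations (5 concentrations) for 24 hours, with CCCP controls.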
SW480 rerep – DNA re-replication induction in SW480 cells | AID 624297 | Potency, µM (doses to about 46.1 µM), usual class: activators | SW480 DNA re-replication, Hoechst DNA content imaging, 48 h | actives 1.8% (n = 340,000); note: nearly all actives have a fitted effect of over 55% in size
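SW480 cells exposed to compounds for 48 hr at 37 C, 5% CO2, then Hoechst-stained 40 min. Nuclear DNA content imaged by fluorescence scanning (405 nm excitation, 500-530 nm emission); re-replication scored as increased high-intensity nuclei.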
KB-V1 cytotox – kills drug-selected multidrug resistant KB-V1 cells; actives 3.4% (n = 400,000); AID 1347076; Potency, µM (series often up to 46.1 µM), usual class: cytotoxic; KB-V1 MDR cells viability, CellTiter-Glo, 72 h; note: nearly all actives have a fitted effect of over 60% in size
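Cytotoxicity toward P-gp-expressing KB-V1 cells was determined as loss of CellTiter-Glo luminescence after 72 h at 37 degrees C. Compounds were tested in quantitative HTS format across a concentration range, with curves fitted to normalized data.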
MCF10A rereplic – induces DNA re-replication in MCF 10a normal breast cells; MCF 10A DNA re-replication, Hoechst nuclear intensity, 48 h; Potency, µM (doses to about 46.1 µM), usual class: activators; actives 2.9% (n = 350,000); AID 624296; note: nearly all actives have a fitted effect of over 50% in size
Of the large screens only hits and unclear results are named; the others gave an inactive call; ! = not confirmed by another sample. Unless noted, calls come from the whole dose curve; as a rule, active = well fitted curve in the direction sought with a large enough effect; inconclusive = small, poorly fitted or top-dose-only effect, or another doubt; inactive = no such curve, though single readings can be large; an effect the other way counts as inactive or inconclusive.

O=C(COc1ccccc1Cl)NNC(=O)c1ccc2nc[nH]c2c1	none
CN(CC(=O)Nc1ccc(Cl)c(Cl)c1)C(=O)c1ccccc1SCC(=O)N1CCCC1	none (no result: SW480 rerep, MCF10A rereplic)
COCC(C)n1c(SCC(=O)Nc2cccnc2Cl)nc2ccccc2c1=O (stereo not drawn)	KB-V1 cytotox inconclusive (no result: SW480 rerep, MCF10A rereplic)
COC(=O)c1cccc(NC(=O)CCc2cc(OC)c(OC)c(OC)c2)c1	none
O=C(Nc1ccc(S(=O)(=O)N2CCCC2)cc1)c1ccc([N+](=O)[O-])o1	KB-3-1 cytotox inconclusive, SW480 rerep 0.73µM, KB-V1 cytotox inconclusive, MCF10A rereplic 1.8µM
Cc1ccc(S(=O)(=O)/N=C2\C=C(Nc3cccc(C(=O)O)c3)C(=O)c3ccccc32)c(C)c1	KB-3-1 cytotox inconclusive, SW480 rerep inconclusive, MCF10A rereplic 6.51µM
CCOC(CCn1ccc(O)c(Cc2ccc(Cl)cc2)c1=O)OCC	none
COc1cccc(NC(=O)COC(=O)c2ccccc2C(=O)N(C)c2ccccc2)c1	KB-V1 cytotox 23µM
COc1ccc(NS(=O)(=O)c2cccc(C(=O)NN=C(C)c3ccco3)c2)cc1	none
COc1ccc(NC(=O)CCS(=O)(=O)c2nc(-c3ccc4c(c3)OCO4)cc(C(F)(F)F)n2)cc1	none (no result: KB-3-1 cytotox, SW480 rerep, KB-V1 cytotox, MCF10A rereplic)
CCOC(=O)C1=CCC(c2ccc(CC)cc2)N(S(=O)(=O)c2ccc(C)cc2)C1 (stereo not drawn)	none (no result: SW480 rerep, MCF10A rereplic)
CCS(=O)(=O)N1Cc2ccccc2CC1C(=O)Nc1nnc(C2CC2)s1 (stereo not drawn)	KB-V1 cytotox inconclusive
CC1CCCCN1CCCNC(=O)c1ccc2c(=O)n(CCc3ccccc3)c(=O)[nH]c2c1 (stereo not drawn)	SW480 rerep inconclusive, KB-V1 cytotox inconclusive
O=C(N/N=C/c1sc(N2CCOCC2)nc1-c1ccccc1)c1cccc(S(=O)(=O)N2CCCC2)c1	KB-3-1 cytotox 3.7µM, PINK1 expr mod inconclusive, KB-V1 cytotox inconclusive, MCF10A rereplic 15µM
COc1ccc(NC(=O)N(Cc2cc3cc(C)ccc3[nH]c2=O)CC2CCCO2)cc1 (stereo not drawn)	SW480 rerep inconclusive, MCF10A rereplic inconclusive
O=C(Nc1ccc(Cl)cc1)N1CCSC1=NCc1ccccc1	none
COc1ccc(-c2cn3nc(N4CCCC(C(=O)Nc5ccccc5F)C4)sc3n2)cc1 (stereo not drawn)	none (no result: SW480 rerep, MCF10A rereplic)
Cc1cccc(NC(=O)CN2CCN(CC(=O)Nc3cccc(C)c3)CC2)c1	KB-V1 cytotox inconclusive, MCF10A rereplic 20.6µM
CCOc1ccc(-c2cc(C(=O)NCCCn3ccnc3)c3cc(Br)ccc3n2)cc1	KB-3-1 cytotox inconclusive, SW480 rerep inconclusive, KB-V1 cytotox inconclusive, MCF10A rereplic inconclusive
CCO/C=N/Nc1nc(C(F)(F)F)nc2c1cnn2Cc1ccccc1	PINK1 expr mod inconclusive, SW480 rerep inconclusive, MCF10A rereplic 18µM
COc1ccc(NC(=O)COC(=O)c2c3c(nc4ccccc24)CCCC3)cc1Cl	KB-V1 cytotox 16.4µM, MCF10A rereplic inconclusive
CCOC(=O)C1c2cccc(O)c2CCN1C(C)=O (stereo not drawn)	none (no result: SW480 rerep, MCF10A rereplic)
Cc1ccc(C(=O)C2CCN(CC(=O)Nc3nc(C)cs3)CC2)cc1	KB-V1 cytotox 20.6µM
CCCCC[C@H]1CN(CCc2ccccc2)C(=O)[C@@H]1CC(=O)NCc1ccc(OC)cc1	KB-3-1 cytotox inconclusive, KB-V1 cytotox 18µM!
CCOC(=O)c1cccc(NC(=O)c2ccc3c(c2)nnn3C2CCCC2)c1	none (no result: SW480 rerep, MCF10A rereplic)
Cc1c(C(=O)c2no[n+]([O-])c2C(=O)c2cnn(C)c2C)cnn1C	KB-3-1 cytotox inconclusive, SW480 rerep inconclusive, MCF10A rereplic 11.2µM
O=S(=O)(NCCSc1nnnn1-c1ccccc1)c1cccs1	KB-V1 cytotox 16.4µM
Cc1ccc(Cl)cc1N(Cc1ccc(C(=O)NCc2cccnc2)cc1)S(=O)(=O)c1ccccc1	KB-V1 cytotox 15µM
N#Cc1c(-c2ccccc2F)cc(C2CC2)nc1SCC(=O)c1cccs1	SW480 rerep 10µM, KB-V1 cytotox inconclusive, MCF10A rereplic inconclusive
